# Measurements: PubChem BioAssay (Tox21)
# Inconclusive results are not listed. Activity calls are given as the source filed them. Calls come from the whole dose curve.
# Experiment: qHTS assay to identify small molecule agonists of the NFkB signaling pathway - cell viability counter screen (AID 1159515); note: nearly all actives have a fitted effect of over 55% in size
# Settings: NFkB-bla ME-180 viability, CellTiter-Glo luminescence, 5 h; series mostly up to 61 µM; activity, negative = cytotoxic: at the top concentration
# Source text: National Center for Advancing Translational Sciences [NCATS]
# NIH Chemical Genomics Center [NCGC]
# U.S. Environmental Protection Agency [EPA]
# National Institutes of Environmental Health Sciences [NIEHS]
# National Toxicology Program [NTP]
# U.S. Food and Drug Administration [FDA]
# Transcription factors and their stimulated target gene expression play pivotal roles across many cellular processes including responses to environmental stimuli. Proper regulation of associated pathways is critical to maintain cell health and function. Constitutive activation of transcription factor pathways has been implicated in tumors as it may block cellular functions such as apoptosis and lead to invasion and metastasis. One important transcription factor that stimulates gene expression in response to cytokines, UV radiation, and other stimuli is nuclear factor-kappa B (NFkB). To measure activation of the NFkB pathway, the CellSensor NFkB-bla ME-180 cell line (Life Technologies, Carlsbad, CA) that stably expresses beta-lactamase reporter gene under the regulation of a NF-kB response element was used. This assay allows measurement of the NFkB pathway activity induced by compounds in a ME-180 cell line. This system quantitates NF-kB activity using a FRET-based assay system where beta-lactamase expression disrupts FRET, allowing for fluorescent measurement of activity. This cell line has been used to screen the Tox21 10K compound library and to identify compounds that induce the NFkB pathway activity. The cytotoxicity of the Tox21 compound library against the NFkB-bla ME-180 cell line was tested in parallel by measuring cell viability using the CellTiter-Glo assay in the same wells.
# Tox21 Assay Protocol Summary:
# NFkB-bla ME-180 cells were dispensed at 2,000 cells/6 uL of assay medium per well into black wall/clear-bottom 1536-well plates using a Multidrop Combi (ThermoFisher Scientific, Waltham, MA) dispenser. After the assay plates were incubated at 37 C and 5% CO2 for an overnight, 23 nL of compounds dissolved in DMSO, positive controls or DMSO only was transferred to the assay plate by a Pintool station (Kalypsys, San Diego, CA). The assay plates were incubated at 37 C and 5% CO2 for 5 hr. One uL of LiveBLAzer B/G FRET substrate (Life Technologies) was added using a Flying Reagent Dispenser (Aurora Discovery, San Diego, CA) and the plates were incubated at room temperature for 1.5 hr. Fluorescence intensity (405 nm excitation, 460 nm and 530 nm emissions) was measured using an Envision plate reader (PerkinElmer, Shelton, CT). For cytotoxicity, 3 ul/well of CellTiter-Glo reagent was added into the assay plates using an FRD. After 30 min incubation at room temperature, the luminescence intensity was measured using a ViewLux plate reader (PerkinElmer).
# % is set by controls: 0 for no effect and ±100 for the full control effect; potency is the fitted concentration of half-maximal effect.
Structure (SMILES),"activity, negative = cytotoxic",Potency
O=c1[nH]c2ccccc2n1CCCN1CCN(C(c2ccccc2)c2ccccc2)CC1,-18.3% (inactive),–
COc1cccc(OC)c1C(=O)O,-1.6% (inactive),–
O=C(O)CN(CCN(CC(=O)O)CC(=O)O)CC(=O)O,-2.83% [at 3.12 µM] (inactive),–
O=c1c(O)c(-c2ccc(O)cc2O)oc2cc(O)cc(O)c12,-12% (inactive),–
O=C(O)c1cc(=O)c2ccccc2o1,5.52% (inactive),–
CC(C)=CCC1=C(O)c2ccccc2C(=O)C1=O,-4.71% (inactive),–
c1ccsc1,-1.16% (inactive),–
OC1CCCc2ccccc21 (stereo not given),-1.73% [at 78.8 µM] (inactive),–
CCCCCCCCCCCCCC[N+](C)(C)C,–,54.9 µM (active)
C/C=C/C=C/COC(=O)C(C)C,2.58% (inactive),–
CN(C)Cc1cc(C(C)(C)C)c(O)c(C(C)(C)C)c1,-8.12% (inactive),–
Cc1c(N)cccc1C(F)(F)F,6.21% (inactive),–
CC(C)Cn1cnc2c(N)nc3ccccc3c21,12.1% [at 28.5 µM] (inactive),–
C1CCC(SSC2CCCCC2)CC1,-11.1% (inactive),–
Sc1nc2ccccc2s1,-0.593% (inactive),–
NC[C@H]1O[C@H](O[C@H]2[C@H](O[C@@H]3O[C@H](CO)[C@@H](O)[C@H]3O)C(O)[C@H](N)C[C@@H]2N)[C@H](N)[C@@H](O)[C@@H]1O (stereo not given in full),0.788% [at 6.95 µM] (inactive),–
CC(=O)Oc1cc2c(s1)CCN(C(C(=O)C1CC1)c1ccccc1F)C2 (stereo not given),-0.098% (inactive),–
CC(C(=O)O)c1ccc2c(c1)[nH]c1ccc(Cl)cc12 (stereo not given),-26% (inactive),–
CC(C)(C)C1CCC(=O)CC1,–,54.9 µM (active)
CC[C@H](C)COC(=O)/C=C/c1ccc(N=Cc2ccc(OC)cc2)cc1,-16.9% (inactive),–

Structure (SMILES),"activity, negative = cytotoxic",Potency
CC(C)(C)c1csc(-c2cc3cc(OCc4ccccc4CC(=O)O)ccc3o2)n1,-23% (inactive),–
CCCCC/C=C\C/C=C\CCCCCCCC(=O)O,-7.48% (inactive),–
CCC(C)n1ncn(-c2ccc(N3CCN(c4ccc(OC[C@H]5CO[C@](Cn6cncn6)(c6ccc(Cl)cc6Cl)O5)cc4)CC3)cc2)c1=O (stereo not given in full),-12.8% (inactive),–
Cc1cc(C(C#N)c2ccc(Cl)cc2)c(Cl)cc1NC(=O)c1cc(I)cc(I)c1O (stereo not given),-23.8% (inactive),–
O=C1OC2(c3ccc(O)cc3Oc3cc(O)ccc32)c2ccc(N=C=S)cc21,1.1% [at 78.8 µM] (inactive),–
S=c1nccc[nH]1,1.48% (inactive),–
CCCCCCCC,-1.26% (inactive),–
COC(=O)c1ccccc1OC,-3.27% (inactive),–
C=C(CC)C(=O)c1ccc(OCC(=O)O)c(Cl)c1Cl,-21.9% (inactive),–
CCCC(=O)OCOC(=O)C1=C(C)NC(C)=C(C(=O)OC)C1c1cccc(Cl)c1Cl (stereo not given),11.7% (inactive),–
Cc1cc(-n2nc3ccc(Cl)cc3n2)c(O)c(C(C)(C)C)c1,-16.8% (inactive),–
CC1(C)CC(O)CC(C)(C)N1,2.82% [at 78.8 µM] (inactive),–
COc1cc(/C=C/c2ccccc2)oc(=O)c1,-8.79% [at 78.8 µM] (inactive),–
CNC(=O)c1ccccc1Sc1ccc2c(/C=C/c3ccccn3)n[nH]c2c1,-13.9% (inactive),–
Cc1nc2n(c(=O)c1CCN1CCC(c3noc4cc(F)ccc34)CC1)CCCC2,-17% (inactive),–
COc1ccc(NC(=O)CC(C)=O)cc1,-4.85% (inactive),–
O=C1CCc2ccc(OCCCCN3CCN(c4cccc(Cl)c4Cl)CC3)cc2N1,–,26.8 µM (active)
OCCN1CCN(CCCN2c3ccccc3Sc3ccc(C(F)(F)F)cc32)CC1,-12.4% (inactive),–
CC(=O)[C@H]1CC[C@H]2[C@@H]3CCC4=CC(=O)CC[C@]4(C)[C@H]3CC[C@]12C,-5.43% (inactive),–
COc1ccc2cc1Oc1ccc(cc1)C[C@H]1c3c(cc4c(c3Oc3cc5c(cc3OC)CCN(C)[C@@H]5C2)OCO4)CCN1C,-19.9% (inactive),–
